Screening data deposited in PubChem by National Center for Advancing Translational Sciences (NCATS).
Hits are enriched below; roughly 2.4% of the tested compounds scored in any of these assays.
FEN1 inh-1: inhibitors of human flap endonuclease 1; P39748; Recombinant FEN1 flap cleavage, fluorescence, 15 min; Potency, µM (highest dose often 114 µM), inactives show at the top dose activity change, negative = inhibition, usual class: inhibitors; hit rate 0.35% among 390,000; also: potency is read from the fitted curve at half-maximal effect; % is scaled to controls: 0 for no effect and ±100 for the full control effect; nearly all actives have a fitted effect of over 65% in size
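Read-out was taken twice, immediately and after 15 min, following addition of 50 nM substrate to 10 nM FEN1 that had sat with test compound for 15 min at room temperature. Curves came from a four-parameter Hill model.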
Pol iota inh: blocks human DNA polymerase iota activity; Q9UNA4; Pol iota fluorescent replication assay, 10 min; Potency, µM (titrated, usually from 115 µM), inactives show top-dose activity, negative = inhibition, usual class: inhibitors; hit rate 1% among 390,000; also: potency is read from the fitted curve at half-maximal effect
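Pol iota at 10 nM preincubated 15 min with compounds at room temperature; reaction started with fluorescent substrate, 50 nM final. Fluorescence read kinetically at 0 and 10 min; buffer-only wells as negative control.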
Pol eta inh-1: DNA polymerase eta (human) inhibition | Q9Y253 | recombinant Pol eta, fluorescent DNA replication assay | Potency, µM (doses to about 114 µM), without a hit: top-dose activity change, negative = inhibition, hits mostly inhibitors | hit rate 1.2% among 390,000 | AID 588591; also: potency is read from the fitted curve at half-maximal effect; % is scaled to controls: 0 for no effect and ±100 for the full control effect
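Pol eta at 10 nM preincubated with compounds 15 min at room temperature; reaction started with fluorescent substrate (50 nM final) and read kinetically at 0 and 10 min.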
Pol kappa inh-1: DNA polymerase kappa (human) inhibition | hit rate 0.53% among 400,000 | Q9UBT6 | Potency, µM (titrated, usually from 107 µM), for the others: at the top dose activity, negative = inhibition, most hits filed as inhibitors | purified Pol kappa, fluorescent DNA synthesis assay, 10 min; also: potency is read from the fitted curve at half-maximal effect; % is scaled to controls: 0 for no effect and ±100 for the full control effect
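50 nM final substrate added after 15 min RT preincubation of 10 nM Pol kappa with compound; fluorescence read at 0 and 10 min.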
POLB inh: DNA polymerase beta (human) inhibition; Pol beta primer extension/strand displacement, fluorescence kinetic; Potency, µM (series often up to 114 µM), without a hit: at the top dose activity change, negative = inhibition, actives largely listed as inhibitors; hit rate 1.3% among 340,000; also: potency is read from the fitted curve at half-maximal effect; % is scaled to controls: 0 for no effect and ±100 for the full control effect
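Human Pol beta at 10 nM; strand-displacement substrate 50 nM final. Compound exposure 15 min at room temperature before start, reaction 10 min at room temperature.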
Tb PGK inh: T. brucei PGK inhibition; PGK/GAPDH coupled, Kinase-Glo luminescence, 60 min; hit rate 0.043% among 380,000; P07378; Potency, µM (doses to about 57.5 µM), without a hit: at the top dose activity change, negative = inhibition, hits mostly inhibitors; AID 602233; also: potency is read from the fitted curve at half-maximal effect; % is scaled to controls: 0 for no effect and ±100 for the full control effect; nearly all actives have a fitted effect of over 60% in size
Target sequence (P07378 whole entry, looked up): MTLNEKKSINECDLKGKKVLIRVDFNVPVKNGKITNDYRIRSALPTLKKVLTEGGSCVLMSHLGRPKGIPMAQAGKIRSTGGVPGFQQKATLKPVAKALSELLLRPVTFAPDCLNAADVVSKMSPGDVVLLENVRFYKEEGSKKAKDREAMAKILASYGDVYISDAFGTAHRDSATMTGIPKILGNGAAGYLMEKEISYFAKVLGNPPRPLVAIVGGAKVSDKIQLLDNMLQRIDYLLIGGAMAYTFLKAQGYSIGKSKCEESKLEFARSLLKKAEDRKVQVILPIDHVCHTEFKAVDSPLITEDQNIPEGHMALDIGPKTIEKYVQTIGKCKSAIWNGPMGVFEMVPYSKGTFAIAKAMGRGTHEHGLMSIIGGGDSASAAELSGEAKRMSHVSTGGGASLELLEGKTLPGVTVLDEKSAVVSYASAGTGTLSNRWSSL
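Recombinant glycosomal PGK reaction used 1,3-bisphosphoglycerate generated in-well by GAPDH (100nM final) in 100mM TEA pH 7.6, 5mM MgCl2, 0.01% Tween-20. After 60 minutes at room temperature, ATP was read by Kinase-Glo Plus luminescence end-point.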
PGK validate: TbPGK inhibition, hit validation. shares compounds with Pol kappa inh-1. TbPGK coupled GAPDH assay, Kinase-Glo luminescence. Potency, µM (series often up to 57.5 µM), for inactives: at the highest dose activity change, negative = inhibition, usual class: inhibitors. hit rate 79% among 500. AID 686980; also: potency is read from the fitted curve at half-maximal effect; % is scaled to controls: 0 for no effect and ±100 for the full control effect; nearly all actives have a fitted effect of over 65% in size
POLI cherry-pick: Confirm cherry-picked inhibitors of human polymerase iota; shares compounds with Pol kappa inh-1; Pol iota primer extension, TAMRA/BHQ fluorescence; Potency, µM, most hits filed as inhibitors; hit rate 77% among 1,500; AID 720496; also: potency is read from the fitted curve at half-maximal effect
GALK confirm: galactokinase (human) inhibition, confirmation | shares compounds with Pol eta inh-1 | purified GALK, Kinase-Glo ATP depletion luminescence | Potency, µM (titrated, usually from 115 µM), without a hit: at the top dose activity, negative = inhibition, actives largely listed as inhibitors | hit rate 70% among 150
Redox cycling: generates H2O2 by redox cycling, flagging GALK artifacts; shares compounds with Pol eta inh-1; Phenol red-HRP H2O2 redox cycling, absorbance 600 nm; Potency, µM (titrated, usually from 115 µM), inactives show at the top dose activity change, negative = H2O2 signal, usual class: inhibitors; hit rate 40% among 150
HEK293 viability: counter-screen for GALK inhibitors: HEK293 cell cytotoxicity; shares compounds with Pol eta inh-1; hit rate 10% among 170; HEK-293 viability, ATP luminescence (CellTiter-Glo), 24/48 h; Potency, µM (top dose mostly 46.1 µM), without a hit: at the top dose activity change, negative = cytotoxicity, usual class: inhibitors; also: potency is read from the fitted curve at half-maximal effect; % is scaled to controls: 0 for no effect and ±100 for the full control effect
Pol kappa inh-2: confirmation of human DNA polymerase kappa inhibitors. hit rate 76% among 920. Potency, µM, usual class: inhibitors. purified Pol-kappa, fluorescent strand-displacement substrate. AID 720501. shares compounds with Pol eta inh-1; also: potency is read from the fitted curve at half-maximal effect
Pol eta inh-2: Pol eta (human) inhibition, cherry-pick confirmation; AID 720502; hit rate 64% among 2,600; Potency, µM, usual class: inhibitors; Pol eta primer extension, TAMRA/BHQ fluorescence, 10 min; shares compounds with Pol eta inh-1; also: potency is read from the fitted curve at half-maximal effect
FEN1 inh-2: confirmation of human FEN1 inhibitors | shares compounds with FEN1 inh-1 | FEN1 flap cleavage, TAMRA/BHQ2 fluorogenic DNA substrate | Potency, µM, usual class: inhibitors | hit rate 79% among 880; also: potency is read from the fitted curve at half-maximal effect; nearly all actives have a fitted effect of over 60% in size
Numbers without * were called inactive; ? = inconclusive; · = no result shown; [ ] = dose if it differs, or a comment. Calls follow the shape of the dose curve; as a rule, active = well fitted curve in the direction sought with a large enough effect; inconclusive = small, poorly fitted or top-dose-only effect, or another doubt; inactive = no such curve, though single readings can be large; an effect the other way counts as inactive or inconclusive.

SMILES	FEN1 inh-1	Pol iota inh	Pol eta inh-1	Pol kappa inh-1	POLB inh	Tb PGK inh	POLI cherry-pick	Pol kappa inh-2	Pol eta inh-2	others
Cc1ccc(N2C(=O)NC(=O)/C(=C\c3ccoc3)C2=O)cc1	-29%	32µM*	50µM*	?	?	-15%	·	·	48*
COCCCn1c(N)c(C(=O)OCCOC)c2nc3ccccc3nc21	-1%	36%	-4%	-6%	1%	-12%	·	·	·
C[n+]1c2ccccc2nc2ccc(NCCO)cc21	40µM*	?	40µM*	45µM*	28µM*	?	75*	42*	67*	FEN1 inh-2=43*
CN(C)C(CSC(N)=O)CSC(N)=O	·	·	·	-10%[12 µM]	·	·	·	·	·
COc1ccc(N2C(=O)/C(=C/c3ccc(C)o3)C(=O)NC2=S)cc1	?	25µM*	13µM*	-96%	35µM*	-15%	·	17*	30*
Cc1ccc(N2C(=O)NC(=O)/C(=C\c3cc(C)n(-c4cc(C(=O)O)cc(C(=O)O)c4)c3C)C2=O)cc1	56µM*	8.9µM*	7.9µM*	?	-28%	?	·	17*	38*	PGK validate=?
CCn1c(C)cc(/C=C2\C(=O)NC(=O)N(c3ccccc3C)C2=O)c1C	0%	0%	5%	-6%[60.1 µM]	2%	-6%	·	·	·
Cc1cccc(N2C(=O)/C(=C/c3ccc(CN(CCC#N)S(C)(=O)=O)o3)C(=O)NC2=S)c1	?	8.9µM*	6.3µM*	22µM*	20µM*	-21%	67*	11*	?
Cc1ccc(C(=O)Nc2ccc(S(=O)(=O)N3CCC(c4nc5ccccc5s4)CC3)cc2)cc1	15%	23%	-5%	-18%	-16%	11%	·	·	·
CCN1C(=O)/C(=C/c2ccc3c(c2)CCN3CCCCl)C(=O)NC1=S	?	14µM*	13µM*	45µM*	28µM*	-12%	67*	·	43*
CCOC(=O)N1CCN(/[N+]([O-])=N/Oc2ccc([N+](=O)[O-])cc2[N+](=O)[O-])CC1C (stereo not given)	-32%	?	·	-1%	·	·	·	·	·
COc1ccc(/C(=N/OC(C)=O)c2nccc3cc(OC)c(OC)cc23)cc1OC	17%	69%	2%	-6%	6%	-4%	·	·	·
